“And” between values parts separate entries of the source, which are not always exact repeats. Identical values can stand only once. The panel holds about 83,000 compounds, 20% with a hit somewhere; the sample as a whole holds those more often.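 Method: cells in 96-well plates; compound added at one concentration; 48 h incubation; percent growth measured; values under 10 scored active.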 The source made the active and inactive calls.

The subject of the experiment is HL-60(TB) leukemia. Put plainly: NCI-60 one-dose screen, 48 h (100 = growth as untreated, 0 = no growth, -100 = all killed). To be noted: 10 µM unless noted.
As for `CN1CCN(c2ccc(NC(=O)c3nc4ccc5[nH]ncc5c4c4c3CCCC4)cc2C(F)(F)F)CC1`, the growth was 28% (inactive). Take `Cc1ccc(S(=O)(=O)NCCCNc2nccc(-c3c(-c4cccc(F)c4)nc4occn34)n2)cc1`: the growth was 44.8% (inactive). Under `CCN1C(=O)N(CC)C2C1NN=c1s/c(=C3\C(=O)N(C(C)C)c4ccccc43)c(=O)n12` (centres undefined) stands -22.6% (active); under `CCOC(=O)c1c(/C=C/C(=O)O)nc2ccccc2c1/C=C/c1ccccc1`, 8.28% (active); under `COc1cc2c(c(OC)c1OC)CCC(c1cccc(C(=O)Nc3ccc(C#N)cc3)c1)O2` (centres undefined), 15.2% (inactive).

For the molecule `Oc1ccc(-c2cnc(-c3ccccc3)[nH]2)c(O)c1`, the growth is 101% (inactive). For `CCCCCn1sc(=O)n(Cc2ccc(CNC(=O)OCc3ccc4cccc(O)c4n3)cc2)c1=O`, the growth is -13.5% (active). With `NC(=O)c1c(NC(=O)c2ccc(OCC3CCCO3)cc2)sc2c1CCCC2` (centres undefined) the figure was 53.8% (inactive). Under `O=c1cc(-c2ccccc2)oc2cc(OCc3cn(Cc4ccc(F)cc4)nn3)cc(OCc3cn(Cc4ccc(F)cc4)nn3)c12` stands 98% (inactive); under `COc1ccc(C2C=C(c3ccc(Cl)cc3)N=C3SC=CN32)cc1` (centres undefined), 113% (inactive).

As to `CNCCNc1nc2ccccc2c2c(=O)c3cc(F)ccc3oc12`, the growth is 95.4% (inactive).

`CNNc1ncnc2c1cnn2-c1ccc(S(N)(=O)=O)cc1`: the growth was 83.5% (inactive). With `Cc1cc(N(CCNc2ccnc3cc(Cl)ccc23)Cc2ccco2)nc(Cl)n1` the figure was -61.9% (active); with `CC1=C(/C=C/C(C)=C/C=C/C(C)=C/C(=O)O)C(C)(C)CCC1`, 79.2% (inactive) and 46.2% (inactive) and 67% (inactive); with `COc1cc(-c2nc(SCCC(C)C)nc(Nc3ccccc3Cl)c2C#N)cc(OC)c1OC`, 101% (inactive). Under `O=C1/C(=C/c2ccc(Cl)cc2)SC(=S)N1CCc1ccc(O)cc1` stands 76.6% (inactive). On to `CCCCn1cnc2c(=O)[nH]cnc21`, for which the growth was 108% (inactive). Turning to `CC1(c2ccccc2)NC(=O)N(CC(=O)Nc2cccc(I)c2)C1=O` (centres undefined), the growth was 84.2% (inactive). For the molecule `COc1ccc(C(c2cc(OC)c(OC)c(OC)c2)N2CCN(c3ccccc3)CC2)cc1` (centres undefined), the growth was 67.1% (inactive).

Consider `NCCCCCC(=O)O`, for which the growth was 114% (inactive) and 92.6% (inactive) and 77.6% (inactive). Regarding `Nc1ccccc1NC(=O)c1ccc(CCCC(=O)Nc2ccc(C3CC3N)cc2)cc1` (centres undefined), the growth is 24.6% (inactive). Consider `O=c1c(CNc2ccc(S(=O)(=O)Nc3nccs3)cc2)coc2ccccc12`, for which the growth was 89.6% (inactive). Under `COc1cc2c(cc1OC)C(C(CCCCCC(CCC(C)C)C1NCCc3cc(OC)c(OC)cc31)CCC(C)C)NCC2` (centres undefined) stands -12.4% (active); under `COC(=O)/C(CCC=C(C)C)=C1\[C@@H](OC(C)=O)C[C@@]2(C)[C@H]1C[C@@H](O)[C@H]1[C@@]3(C)CC[C@H](NCCCNCCCCNCCCN)[C@@H](C)[C@@H]3CC[C@@]12C`, 37.2% (inactive); under `CN1CCC(CN2c3ccccc3Sc3ccccc32)C1` (centres undefined), 63.9% (inactive).

Consider `COc1cc(Nc2ccnc3ccc(Br)cc23)cc(OC)c1OC`, for which the growth was 24.8% (inactive). With `CC(=O)C1=C(O)C=C2Oc3c(C(=O)/C=C/c4c(Cl)cccc4Cl)c(O)c(C)c(O)c3[C@]2(C)C1=O` the figure was -39.3% (active). As for `O=S1(=O)CC(Br)C(Br)C1` (centres undefined), the growth is 34.4% (inactive) and 81.8% (inactive). With `c1ccc2c(CC3=NCCN3)cccc2c1` the figure was 107% (inactive) and 103% (inactive).

On to `COc1ccc2c(c1)/C(=C1/S/C(=N/c3nnc(C)s3)NC1=O)C(=O)N2Cc1ccc(Br)cc1`, for which the growth is 32.5% (inactive). Consider `CCSc1nc(Cl)c(C#N)c(-c2ccc(F)cc2)n1`, for which the growth is 81.3% (inactive). Regarding `C=C(C(N)=O)C(N)C(=O)O` (centres undefined), the growth was 104% (inactive). In the case of `O=C(Nc1ccc(S(=O)(=O)NC2CCCCCC2)cc1)C(c1ccccc1)S(=O)(=O)c1ccc(F)cc1` (centres undefined), the growth is -12.4% (active).

In the case of `COc1ccc(-c2nnc(-c3ccc4c(c3)nc(-c3ccncc3)n4C3CCCCC3)o2)cc1`, the growth is 46.1% (inactive). Under `c1csc([C@@H]2C[C@@H]3Cc4ccc5ccccc5c4N2O3)c1` stands 104% (inactive). Under `Cc1ccc(NC(=O)c2ccc(CN3CC[C@H](N(C)C)C3)c(C(F)(F)F)c2)cc1Nc1nccc(-c2cncnc2)n1` stands -51.3% (active). As to `COc1ccc(/C=C/C(=O)c2cccc(NS(C)(=O)=O)c2)cc1`, the growth is 79.6% (inactive). With `COc1ccc(-c2[nH]ncc2Nc2cc(OC)c(OC)c(OC)c2)cc1`, the growth was 31.6% (inactive). Under `Cc1ccc(NC(=O)N[C@@H](Cc2cc(F)cc(F)c2)C(=O)N[C@@H]2C(=O)N3CCC[C@H]3C(=O)N3CCOC[C@H]3C(=O)N[C@@H](C)C(=O)N3C[C@H](C)C[C@H]3C(=O)O[C@H]2C)cc1` stands 14.5% (inactive).

For the origin of these results see PubChem BioAssay (NCI).
